PubChem BioAssay (NCI)
About 83,000 compounds went through this panel and 20% of them were active in at least one assay; those are over-represented in the sample as a whole.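 48-hour exposure, single concentration, 96-well plates; percent growth endpoint where 0 means no net growth. Active: below 10.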 The source made the active and inactive calls.

test system: NCI/ADR-RES ovarian; experiment: NCI-60 one-dose screen, 48 h (100 = growth as untreated, 0 = no growth, -100 = all killed); conditions: 10 µM

Structure (SMILES) | growth
COc1cc(/C=C/c2cc(/C=C/c3ccc(O)c(OC)c3)[nH]c(=O)n2)ccc1O | 90.7% (inactive)
O=C1CSC(=S)N1/N=C/c1ccc(Cl)s1 | 97.5% (inactive)
COc1ccc(-c2onc(N)c2-c2cc(OC)c3c(c2)OCO3)cc1 | -10.2% (active)
COc1cc(/C=C/c2cc(/C=C/c3ccc(O)c(OC)c3)n(C(=O)Nc3ccc(C)cc3)n2)ccc1O | 20.5% (inactive)
COc1cc(NC(=O)Nc2cnc(Nc3ccc(N4CCOCC4)cc3)nc2Oc2cccc(OC)c2)cc(OC)c1 | 61% (inactive)
CC(=O)N[C@H](C(=O)N[C@@H](CCCNC(=N)N)C(=O)N[C@@H](CCCCN)C(=O)N[C@@H](CCCNC(=N)N)C(=O)NC(C(=O)N[C@@H](CC(C)C)C(=O)N[C@@H](CCCNC(=N)N)C(=O)N[C@@]1(C)CCC/C=C\CCC[C@@](C)(C(=O)N[C@@H](CCCNC(=N)N)C(=O)N[C@@H](CCC(=O)O)C(=O)N[C@@H](CC(C)C)C(=O)N[C@H](C(=O)N[C@@H](CCC(=O)O)C(N)=O)C(C)C)NC(=O)[C@H](CCC(N)=O)NC(=O)[C@H](CC(C)C)NC(=O)[C@H](CC(C)C)NC1=O)[C@@H](C)O)C(C)C (stereo partly drawn) | 17.3% (inactive)
Oc1ccc(/C=N/N=C2c3ccccc3-c3ccccc32)c(O)c1 | 72.9% (inactive)
C[C@@H](C[C@H](CCO)c1ccccc1)c1ccc2ccccc2c1 | -60.5% (active)

test system: T-47D breast; experiment: as above; conditions: 10 µM

Structure (SMILES) | growth
Oc1cccc(-c2nc3sccn3c2-c2ccncn2)c1 | 108% (inactive)
CCOC(=O)c1cc(C(=O)c2cc(OC)c(OC)c(OC)c2)n2ccc(-c3cc[n+](CC(=O)c4cc(OC)c(OC)c(OC)c4)cc3)cc12 | 50.1% (inactive)
C[C@H]1[C@H](OC(=O)CCC(=O)O)O[C@@H]2O[C@]3(C)CC[C@H]4[C@H](C)CC[C@@H]1[C@@]24OO3 | 31.3% (inactive)
COc1ccc(C(=O)N/N=C/c2cc(C(F)(F)F)ccc2Cl)cc1 | 90% (inactive)
COc1ccc(-c2cc(-c3ccc(Cl)cc3)nc(SCCCC(=O)NO)n2)cc1OC | 15% (inactive)
CCC(=O)OC1CCC2C3CCC(=O)OC3C(C)(CCC(=O)O)CC12C (stereo not drawn) | 37.7% (inactive)
OCC1OC(n2ccc3c(NO)ncnc32)C(O)C1O (stereo not drawn) | -18.9% (active)
CC(C)(C)c1ccc(S(=O)(=O)N[C@H]2CC[C@H]3[C@@H]4CCc5cc(O)c([N+](=O)[O-])cc5[C@H]4CC[C@]23C)cc1 | 46.6% (inactive)
COc1cc(-c2nn(-c3cccc(NC(=O)CCNc4ccc(N5CCOCC5)cc4)c3)cc2-c2ccncc2)ccc1Cl | 15.2% (inactive)
COc1cc(-c2nn(-c3cccc(NC(=O)CN4CCOCC4)c3)cc2-c2cccnc2)ccc1Cl | 72.2% (inactive)
O=C(CCCSc1nc(-c2ccccc2)cc(-c2ccc(Cl)cc2)n1)NO | 23.3% (inactive)
CC(C)N(CCOc1cccc(-c2nc3sccn3c2-c2ccnc(S(C)(=O)=O)n2)c1)C(C)C | 88.3% (inactive)
O=C(CCC(C(=O)c1ccccc1)c1ccccc1)c1ccccc1 (stereo not drawn) | 66.6% (inactive)
COc1ccc(-c2csc(NC(=O)c3ccc(Cc4n[nH]c(=O)c5cccnc45)cc3)n2)cc1 | 68.8% (inactive)
COc1cc(-c2nn(-c3cccc(NC(=O)CCN4CCN(Cc5ccccc5)CC4)c3)cc2-c2ccncc2)ccc1Cl | 29.7% (inactive)
COc1cc2cc(Oc3ccc(NC(=O)c4cc(C(F)(F)F)cc(C(F)(F)F)c4)cc3)c(C)nc2cc1OC | 86.7% (inactive)
C[C@]12CCC3c4ccc(O)cc4C[C@@H](CCCCCCCCCS(=O)CCCC(F)(F)C(F)(F)F)C3C1CC[C@@H]2O (stereo partly drawn) | 41.2% (inactive)
Cc1cc(Cl)ccc1Nc1nc(C(F)(F)F)ccc1C(=O)N/N=C/c1cccc(O)c1 | 39.8% (inactive)
COc1cc(C(=O)/C=C/c2c[nH]c3ccccc23)cc(OC)c1OC | 63.2% (inactive)
CCOC(=O)CC(S(=O)(=O)c1ccccc1)S(=O)(=O)c1ccccc1 | 88.1% (inactive)

Structure (SMILES) | growth
CCNCC(=O)Nc1ccc(C(=O)OCC)cc1 | 92.9% (inactive)
CCCc1cn(CC(=O)Nc2nc3ccccc3s2)nn1 | 102% (inactive)
COc1cc2cc(Oc3ccc(NC(=O)Nc4ccc(Cl)c(C(F)(F)F)c4)cc3)c(C)nc2cc1OC | 21.4% (inactive)
COc1cc(/C=C2\CCCC3=C2NC(N)=NC3c2cc(OC)c(OC)c(OC)c2)cc(OC)c1OC (stereo not drawn) | 27.5% (inactive)
COc1ccc(-c2cc(-c3ccc(Cl)cc3)nc(SCCCCCCC(=O)NO)n2)cc1OC | 36.1% (inactive)
COc1cc2ncnc(NC3CCC(O)CC3)c2cc1OC (stereo not drawn) | 80.3% (inactive)
COc1cc(C)ccc1Oc1nc(Nc2ccc(N3CCOCC3)cc2)ncc1NC(=O)Nc1cc(C(F)(F)F)cc(C(F)(F)F)c1 | 81.9% (inactive)
CCC(C)[C@H](NC(C)=O)C(=O)N[C@@H](CCCNC(=N)N)C(=O)N[C@@H](CCCCN)C(=O)N[C@@H](CC1CCC(O)CC1)C(=O)NC(C(=O)N[C@@H](CCSC)C(=O)N[C@@H](CCCNC(=N)N)C(=O)N[C@@]1(C)CCC/C=C\CCC[C@@](C)(C(=O)NC(C(=O)N[C@@H](CCC(=O)O)C(=O)N[C@@H](CC(C)C)C(=O)N[C@H](C(=O)N[C@@H](CCC(=O)O)C(N)=O)C(C)C)[C@@H](C)O)NC(=O)[C@H](CCC(N)=O)NC(=O)[C@H](CC(C)C)NC(=O)[C@H](CC(C)C)NC1=O)[C@@H](C)O (stereo partly drawn) | 78.9% (inactive)
CN1C(=O)C2(Nc3cc(Cl)ccc3S2)c2cc(Cl)ccc21 (stereo not drawn) | 71.6% (inactive)
CC(=O)Nc1ccc2c(c1)C(=O)c1cccc(C(=O)O)c1-2 | 99.3% (inactive)
O=C(CNc1nnc(-c2cccnc2SCc2ccccc2)s1)Nc1nc(Cl)cc(Cl)n1 | 79.3% (inactive)
CCOC(=O)c1cc(C(=O)c2cc(OC)c(OC)c(OC)c2)n2nc(C)ccc12 | 93.6% (inactive)
COc1cc(/C=C/c2cc(/C=C/c3ccc(O)c(OC)c3)[nH]c(=O)n2)ccc1O | 59.1% (inactive)
O=C1CSC(=S)N1/N=C/c1ccc(Cl)s1 | 102% (inactive)
COc1ccc(-c2onc(N)c2-c2cc(OC)c3c(c2)OCO3)cc1 | 19.3% (inactive)
COc1cc(/C=C/c2cc(/C=C/c3ccc(O)c(OC)c3)n(C(=O)Nc3ccc(C)cc3)n2)ccc1O | 5.65% (active)
COc1cc(NC(=O)Nc2cnc(Nc3ccc(N4CCOCC4)cc3)nc2Oc2cccc(OC)c2)cc(OC)c1 | 49.6% (inactive)
CC(=O)N[C@H](C(=O)N[C@@H](CCCNC(=N)N)C(=O)N[C@@H](CCCCN)C(=O)N[C@@H](CCCNC(=N)N)C(=O)NC(C(=O)N[C@@H](CC(C)C)C(=O)N[C@@H](CCCNC(=N)N)C(=O)N[C@@]1(C)CCC/C=C\CCC[C@@](C)(C(=O)N[C@@H](CCCNC(=N)N)C(=O)N[C@@H](CCC(=O)O)C(=O)N[C@@H](CC(C)C)C(=O)N[C@H](C(=O)N[C@@H](CCC(=O)O)C(N)=O)C(C)C)NC(=O)[C@H](CCC(N)=O)NC(=O)[C@H](CC(C)C)NC(=O)[C@H](CC(C)C)NC1=O)[C@@H](C)O)C(C)C (stereo partly drawn) | -53.4% (active)
Oc1ccc(/C=N/N=C2c3ccccc3-c3ccccc32)c(O)c1 | 42.8% (inactive)
C[C@@H](C[C@H](CCO)c1ccccc1)c1ccc2ccccc2c1 | -58.3% (active)
